B1: d2r6_design_ppi_176_dldesign_0_cycle1_af2pred (protein)
chain: ALREEVEKKMGEVLDLLKELQEKKKKGELTPEQIELMQQSMRELAKAAGYLASGDKVEEAKKEAEKALELAKKALEE
B2: d1r11_design_ppi_865_dldesign_0_cycle0_af2pred (protein)
chain: DAELKAQAAKIAKEAIEKAKKAKDKNEVWRYASQGLAQLTRIAAAGSPEVKAFAAEQAKKLTEEAEKIVAAL
B3: d2r2_design_ppi_470_dldesign_0_cycle1_af2pred (protein)
chain: AAARARAYVALWQAANRAFAAAFATGSDAALAAARAAAAAAGAVLPGGRDAFLATVDSQAAALRAARAAAAAAAAA
B4: d1r12_design_ppi_387_dldesign_0_cycle1_af2pred (protein)
chain: MEAARAAFERRKAALEADRAEAEALLADPATAAEGRALLAALAVRAKAYGKLFAAHDPELGAELTALGEEAAALA
B5: d1r11_design_ppi_982_dldesign_0_cycle1_af2pred (protein)
chain: AAAARAQAAQVVADSARAAAKEAEAKAKEAEAKDPAYGKELKANAEKLKAAAEAAEADPAALPEAVKTLIEQTSNMRALEAKLAA
B6: d2r4_design_ppi_198_dldesign_0_cycle1_af2pred (protein)
chain: AASAAMRAFTAAYGAANAAVARLYAADPAAGAAAARALQAALDEALALGAATGVAGIEEGAAALAAAAAALAAEAAALAAA
B7: d2r6_design_ppi_231_dldesign_0_cycle1_af2pred (protein)
chain: AAAAEAAAAADERIATGAAAVAAMARVGARRGVEAARRLGERMLEAVTRAMAAEDPAAGARAREVGTAVFEAEIAAAAAAAAA
B8: d1r11_design_ppi_460_dldesign_0_cycle1_af2pred (protein)
chain: AAEEALKRAEELAKEVIELAEKVPEAAALGKKVREALEAARHGAESLMRAAARSTPEAAAVMNESAIAMNEAAIKLAEELRKEIEKIA
B9: d2r6_design_ppi_69_dldesign_0_cycle0_af2pred (protein)
chain: ALEELRRRASELWRALSPEARQAAARAVNARVAGDEAAAEAILAEQEARDPEQGALARAAADAALAAIDLANAQAAAAARAAAAAA
B10: d6r1_design_ppi_2_dldesign_0_cycle0_af2pred (protein)
chain: EEERRRAIEAAEGAVEAARKNLELFREAHPEATEEIARLEARVEEARREAERAREEGASVEEARRVLERARAVQAEITRALHRANLA
B11: d1r12_design_ppi_153_dldesign_0_cycle1_af2pred (protein)
chain: AAAHEAFVAEVTAVADAAADAASAAWLAGQTAGPEWRAVADRLVALAREALRAAADPARAPEARRAAAEAAALAAEAAALVAAA
B12: d1r12_design_ppi_675_dldesign_0_cycle0_af2pred (protein)
chain: DEARRAGALAFAEQLRASFAATRAAAAALPRASAAAALAGIAASAKQLGAVVPEAAELAAEAAAAAAAVAA
B13: d2r7_design_ppi_31_dldesign_0_cycle1_af2pred (protein)
chain: AEAEALEAGAQVLSIVTATRAQTVAAFAQDPALGRQMYRQLQAAVRLAETTAKAYPAVAAELLAAAAAARAEAQAAL
B14: d1r12_design_ppi_87_dldesign_0_cycle1_af2pred (protein)
chain: GAALEEAERLMEEAEAALAQAEATGDQRLLGAAMAAAERAVELATREASPEEAAEVERRAAELFARAAEVSQRIAAALLARAAAQA
B15: d2r6_design_ppi_356_dldesign_0_cycle0_af2pred (protein)
chain: SEEELEKTRASLEQLKGLAEWQAAQHPEQAPLYAEAARLAEEGMKATVEEARQLGAQASALLGRAVGAAAA
B16: d2r7_design_ppi_474_dldesign_0_cycle1_af2pred (protein)
chain: MASLEAGYQQFLDSIAALPLDRADAQLAAQAARHRELAARYAAAAEAAADPAVAARLRARARDHEAAAAAVEAIRAEVTARAAARA
B17: d2r2_design_ppi_370_dldesign_0_cycle1_af2pred (protein)
chain: RVISPAEIVELHTAANAALREALEGDPEAGLARLRAVADRAAALSPALGAALRAEAEGARAALAAAAAAAAA
B18: d2r6_design_ppi_165_dldesign_0_cycle0_af2pred (protein)
chain: MEVVEKVAELARKAAEAVERNLGEGFALAIQAADLAAEHEEVAEEAAEAAEEVLRKRAEEHPEHRERLLRLAEDFRSAVAHLLAQKA
B19: d2r3_design_ppi_395_dldesign_0_cycle1_af2pred (protein)
chain: SREALRQAGQLAVQAQTLANRGLALLLADPAAAPEAQALLDQAAALGEQAPVAAPVAETGRAQFAALAARL
B20: d1r12_design_ppi_293_dldesign_0_cycle1_af2pred (protein)
chain: AAAAEAARKAALAAAADAHAAGAQAALRAARQAAERGDPEAARTFMDLALTSAQQARDLYDEAGFPEKGKAVYEATRAAVAEVEALL
B21: d1r12_design_ppi_822_dldesign_0_cycle1_af2pred (protein)
chain: AAAARAAEAAALAAAVTAAAAAVAAAVAAGTPDEGRAAARAFGRAALGAAARLPEVAPAVDAAADVVSDAYVAAVAAR
B22: d1r12_design_ppi_474_dldesign_0_cycle0_af2pred (protein)
chain: KEELKKEIKKLAKKAKEHAEEAKRTAGDLGAMARHTTEAAAAAEKAQALAAKSGDEEAKKLAKEAKEAAAEATEHLVEAARAAA
B23: d1r11_design_ppi_712_dldesign_0_cycle1_af2pred (protein)
chain: MTPAQQAAQLANQANSYITMAKAALAAGDLETAKEFAELAIEYATQAQKLDPALGTAVKAEAEAVLAQVNAA
B24: d1r12_design_ppi_352_dldesign_0_cycle1_af2pred (protein)
chain: SAARARYAALVAESAEVGAATYDAAAKAAEAAGDAATAAKYKEAAALYKAGADAAKAGDIAAAVAKINAAAALVAA
B25: d1r12_design_ppi_102_dldesign_0_cycle0_af2pred (protein)
chain: AAAEAAARLAEAEALLAKAKEHAKKAKEAAKAGDLAAANQHATAASAAALAIKELGAPADIQAAADAAVAEAMDAVVAAAKAR
B26: d1r12_design_ppi_408_dldesign_0_cycle0_af2pred (protein)
chain: SLELAEAAHAAGRAAAADPARAAEAGALLKDMIAYALAASAAYREAEALRAAGGDQAAIDAAEAEAKAYEAKSKEKAAELKALAAAAA
B27: d2r6_design_ppi_333_dldesign_0_cycle0_af2pred (protein)
chain: MEEEGKKKAEEALKKAEESLKLAKSGKKLKEAEKKFAEALSLMEEAKPYLNKNPEVNKKLSKKLGEAAKALIAAKA
B28: d2r6_design_ppi_32_dldesign_0_cycle1_af2pred (protein)
chain: MKEELKKALKNAEDAAATAKQVAASDPEAKAKVEELEKEARKLAKEGLEGTEEKAEEALKRVGELTREILRIASQQFAKQQA
B29: d1r11_design_ppi_627_dldesign_0_cycle1_af2pred (protein)
chain: AEEVAARAAELTRTVHHGSPEEATAAARELTALVAAASPEAAAAGRRAIAETNKALLAETAAARAAAAAAAAAAAAAAAAAAA
B30: d2r6_design_ppi_95_dldesign_0_cycle1_af2pred (protein)
chain: AEAQAQAKAIVQQGYQDARALIDKYGLPVAAKVKVFNLVSAGAIIAEQGGTVEEVAAAVEAALAAAKAAAA
B31: d2r7_design_ppi_460_dldesign_0_cycle1_af2pred (protein)
chain: AAALAAARAAAAAAAAEAVARAAAEGPGLGLLMANEAARLLREAAAGDAAEVRAAAARLLAFAEQAIAAARANRAQAAAAR
B32: d1r11_design_ppi_712_dldesign_0_cycle0_af2pred (protein)
chain: MTPEEKAARLAAAADAYIKMAKAALAAGKLEEAKEFAEAALKAAKEAEKLDPELGAKKAAEAKAVKAEIDAA
B33: d2r7_design_ppi_218_dldesign_0_cycle0_af2pred (protein)
chain: SAAEAEAKRYINHAETTLATAKQLAERSTPEQAARYYRAAGEIAWKDYEKAGEALSPEEGEKMRKKGKEVKEELEKKAKELEEK
B34: d2r2_design_ppi_429_dldesign_0_cycle1_af2pred (protein)
chain: AAAEALRRALGAVLVAAHEAANRAAAERGLAAAEEVLAAGRAAGHALAARHPGAALARRAVDSQVAASAHVARHIAARAAALR
B35: d2r6_design_ppi_493_dldesign_0_cycle1_af2pred (protein)
chain: SATEAQVAAVKAKIDAATQAALNAHAARLTAAGIQAVIQTAYDASKAAGAEVKAGGDPEKAAAAAIKAVNDTAEAAAA
B36: d1r12_design_ppi_352_dldesign_0_cycle0_af2pred (protein)
chain: SRARANYAQLVAESAEGGAKAAEAKAKAAKAAGDEATAKKYEEAAELYREGAALAKAGDIAGAVAKINEAAALLAA
B37: d1r12_design_ppi_408_dldesign_0_cycle1_af2pred (protein)
chain: MEALAQAGHAANQAAAADPAQAPRAAALLREMIAHARAASAAWLEAQALEAAGGDPAAVAAARAAAAEHQAKAEALAAELKALAEAAA
B38: d2r6_design_ppi_69_dldesign_0_cycle1_af2pred (protein)
chain: GLEAAQAEASRLWRQLTPEGRAAAARAVNARVAGDTAAAAAILAAAKAADPAQGALAEAAAEALLRAIDLANAQAAAEAAARAAAA

Target: CD276, Q5ZPR3
Sequence (Q5ZPR3 whole entry): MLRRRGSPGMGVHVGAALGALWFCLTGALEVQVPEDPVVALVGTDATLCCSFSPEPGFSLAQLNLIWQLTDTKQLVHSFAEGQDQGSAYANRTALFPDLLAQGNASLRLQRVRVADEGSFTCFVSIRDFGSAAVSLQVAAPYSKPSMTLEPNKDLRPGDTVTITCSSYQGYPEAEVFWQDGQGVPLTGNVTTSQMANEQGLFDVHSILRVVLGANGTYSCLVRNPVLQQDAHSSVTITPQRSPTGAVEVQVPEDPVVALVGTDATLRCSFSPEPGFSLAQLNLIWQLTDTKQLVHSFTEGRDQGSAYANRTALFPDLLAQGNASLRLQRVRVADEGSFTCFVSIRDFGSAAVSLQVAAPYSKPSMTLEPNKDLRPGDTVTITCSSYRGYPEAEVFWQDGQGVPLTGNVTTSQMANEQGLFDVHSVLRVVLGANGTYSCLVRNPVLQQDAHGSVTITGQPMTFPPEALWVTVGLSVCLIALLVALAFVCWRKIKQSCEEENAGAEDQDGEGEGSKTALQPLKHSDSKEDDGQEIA

Binding in a display sort, inactive:
B1 not found
B2 not found
B3 not found
B4 not found
B5 not found
B6 not found
B7 not found
B8 not found
B9 not found
B10 not found
B11 not found
B12 not found
B13 not found
B14 not found
B15 not found
B16 not found
B17 not found
B18 not found
B19 not found
B20 not found
B21 not found
B22 not found
B23 not found
B24 not found
B25 not found
B26 not found
B27 not found
B28 not found
B29 not found
B30 not found
B31 not found
B32 not found
B33 not found
B34 not found
B35 not found
B36 not found
B37 not found
B38 not found

— article PMC13494018
